# From PubChem BioAssay
# Activity calls are given as the source filed them.
# What was measured:
# [1] = binders of probe aFSTL3 on microarray, primary screen, stem cell growth factor project, biochemical, small-molecule microarray, fluorescence 635/667 (AID 1064); settings: higher = more signal;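 also: measures binding of the biotinylated anti-FSTL3 antibody to printed compounds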
# [2] = binders from COS7 lysate, DM2A8 probe, primary screen, torsin A project, cell lysate, small-molecule microarray, fluorescence 635/667 (AID 1065); settings: higher = more signal, COS7 lysate expressing mutant human TOR1A
# [3] = binders of probe aFGF2 on microarray, primary screen, stem cell growth factor project, biochemical, small-molecule microarray, fluorescence 635/667 (AID 1067); settings: higher = more signal;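 also: measures binding of biotinylated aFGF2 protein to printed compounds on slides; z-score merges feature fluorescence and signal-to-noise across triplicate slides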
# [4] = binders of probe aFGF10 on microarray, primary screen, stem cell growth factor project, biochemical, small-molecule microarray, fluorescence 635/667 (AID 1071); settings: higher = more signal;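 also: score merges 667 nm spot intensity and signal to noise from triplicate slides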
# [5] = target: Neurogenic locus notch homolog protein 2 (Homo sapiens) (UniProt Q04721); test: Notch2 binders on small-molecule microarrays, primary screen, biochemical, small-molecule microarray, 635 nm fluorescence, stem cell growth factors (AID 1073); settings: Notch2 binding, higher = more signal
# [6] = target: Pro-neuregulin-1, membrane-bound isoform (Homo sapiens) (UniProt Q02297); test: NRG1 binders on small-molecule microarrays, primary screen, psychiatric disease protein project, biochemical, small-molecule microarray, fluorescence 635/667 (AID 1075); settings: NRG1 binding, 635 nm fluorescence, higher = more signal;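 also: score combines 667 nm spot fluorescence with signal to noise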
# [7] = system: Neuregulin-1 EGF-like domain; test: binders of neuregulin-1 EGF-like domain, primary screen, biochemical, small-molecule microarray, 635 nm fluorescence (AID 1081); settings: small-molecule microarray binding, higher = more signal;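 also: binding of the protein to compounds printed on small-molecule microarray slides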
# [8] = FRG1 promoter luciferase signal modulators, primary screen, FRG1 inhibition for FSHD, cell-based, C2C12 myotubes, firefly/Renilla luciferase, luminescence (AID 1084); settings: higher = more signal, called active from +8 up or from −8 down
# [9] = binders of probe aFST on microarray, primary screen, stem cell growth factor project, biochemical, small-molecule microarray, fluorescence 635/667 (AID 1086); settings: higher = more signal;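 also: score merges 667 nm fluorescence with signal-to-noise of each printed compound spot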
# [10] = binders of probe aHhip on microarray, primary screen, stem cell growth factor project, biochemical, small-molecule microarray, fluorescence 635/667 (AID 1087); settings: higher = more signal;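 also: score merges spot fluorescence at 667nm with spot signal to noise ratio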
# [11] = system: PRMT1 (protein arginine N-methyltransferase 1); test: PRMT1 binders on small-molecule microarrays, primary screen, biochemical, small-molecule microarray, 635 nm fluorescence (AID 1088); settings: small-molecule microarray binding, higher = more signal;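 also: binding of Prmt1 protein to compounds spotted on small-molecule microarray slides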
# [12] = yeast growth modulation, basal conditions, primary screen, YJM789 clinical isolate, OD600, 24 h (AID 1089);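 also: growth of clinical yeast isolate S. cerevisiae YJM 789 seeded 1000 cells per well; test concentration not given here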; settings: S. cerevisiae YJM789 growth, higher = more signal, called active from +8 up or from −8 down
# [13] = fission yeast growth modulation, primary screen, strain 972, OD600, 24 h, no modulator (AID 1090);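 also: basal condition with compound alone and no growth modifier present; test concentration not given here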; settings: S. pombe 972 growth, higher = more signal, called active from +8 up or from −8 down
# [14] = S. cerevisiae growth modulation with rapamycin, primary screen, strain BY4716, OD600, 96 h (AID 1091); settings: higher = more signal, called active from +8 up or from −8 down; also: test concentration not given here
# [15] = target: Torsin-1A-interacting protein 2 (Homo sapiens) (UniProt Q8NFQ8); test: LULL1 binders on small-molecule microarray, primary screen, cell lysate, human LULL1 lysate, 635/667 nm fluorescence (AID 1092); settings: hLULL1 lysate binding, 635 nm fluorescence, higher = more signal;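 also: probe is lysate of COS7 cells overexpressing human LULL1; score merges per-feature 667 nm fluorescence with signal-to-noise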
# [16] = E. coli growth modulation, two-sided OD650, primary screen, E. coli filamentation project, strain DRC41, 24 h (AID 1093); settings: OD650, 24 h, higher = more signal, called active from +8 up or from −8 down;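 also: MC1000 strain lacking acrAB efflux and sulA so SOS filamentation is blocked; test concentration not given here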
# [17] = small-molecule microarray binders of probe aLefty2, primary screen, biochemical, biotinylated probe, 635/667 nm fluorescence (AID 1094); settings: higher = more signal;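 also: score merges spot fluorescence near 667 nm with spot signal-to-noise ratio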
# [18] = system: Noggin (protein binding on small-molecule microarray); test: Noggin binders on small-molecule microarray, primary screen, biochemical, 635/667 nm fluorescence (AID 1095); settings: 635 nm fluorescence, higher = more signal;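 also: score merges 667 nm feature fluorescence with signal to noise over triplicate slides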
# [19] = target: Neurogenic locus notch homolog protein 3 (Homo sapiens) (UniProt Q9UM47); test: NOTCH3 binders on small-molecule microarray, primary screen, biochemical, 635/667 nm fluorescence (AID 1096); settings: NOTCH3 binding, 635 nm fluorescence, higher = more signal
# [20] = small-molecule microarray binders of probe aEGFR, primary screen, biochemical, biotinylated probe, 635/667 nm fluorescence (AID 1097); settings: higher = more signal;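 also: probe is a biotinylated anti-EGFR antibody binding compounds printed on slides; score combines fluorescence near 667 nm and signal to noise of each spot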
# Chain of Pro-neuregulin-1, membrane-bound isoform (Homo sapiens) (Q02297 whole entry, looked up, the tested form may be a part, canonical isoform): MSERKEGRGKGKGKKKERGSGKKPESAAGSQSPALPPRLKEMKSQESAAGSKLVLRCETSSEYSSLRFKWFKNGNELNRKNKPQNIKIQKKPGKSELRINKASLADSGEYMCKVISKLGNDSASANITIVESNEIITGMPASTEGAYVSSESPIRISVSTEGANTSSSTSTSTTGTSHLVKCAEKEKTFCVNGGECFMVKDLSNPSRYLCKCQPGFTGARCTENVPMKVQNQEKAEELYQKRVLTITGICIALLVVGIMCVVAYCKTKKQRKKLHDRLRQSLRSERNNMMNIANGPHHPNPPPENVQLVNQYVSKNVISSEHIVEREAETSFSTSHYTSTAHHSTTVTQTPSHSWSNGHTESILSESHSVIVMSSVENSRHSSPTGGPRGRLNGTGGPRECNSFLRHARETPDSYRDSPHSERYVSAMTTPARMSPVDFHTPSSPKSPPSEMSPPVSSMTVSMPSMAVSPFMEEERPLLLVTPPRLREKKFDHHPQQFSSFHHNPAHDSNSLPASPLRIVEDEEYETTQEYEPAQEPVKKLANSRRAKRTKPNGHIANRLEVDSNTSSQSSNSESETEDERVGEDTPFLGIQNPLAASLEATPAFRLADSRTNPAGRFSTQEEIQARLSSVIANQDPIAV
# Chain of Neurogenic locus notch homolog protein 3 (Homo sapiens) (Q9UM47 whole entry, looked up): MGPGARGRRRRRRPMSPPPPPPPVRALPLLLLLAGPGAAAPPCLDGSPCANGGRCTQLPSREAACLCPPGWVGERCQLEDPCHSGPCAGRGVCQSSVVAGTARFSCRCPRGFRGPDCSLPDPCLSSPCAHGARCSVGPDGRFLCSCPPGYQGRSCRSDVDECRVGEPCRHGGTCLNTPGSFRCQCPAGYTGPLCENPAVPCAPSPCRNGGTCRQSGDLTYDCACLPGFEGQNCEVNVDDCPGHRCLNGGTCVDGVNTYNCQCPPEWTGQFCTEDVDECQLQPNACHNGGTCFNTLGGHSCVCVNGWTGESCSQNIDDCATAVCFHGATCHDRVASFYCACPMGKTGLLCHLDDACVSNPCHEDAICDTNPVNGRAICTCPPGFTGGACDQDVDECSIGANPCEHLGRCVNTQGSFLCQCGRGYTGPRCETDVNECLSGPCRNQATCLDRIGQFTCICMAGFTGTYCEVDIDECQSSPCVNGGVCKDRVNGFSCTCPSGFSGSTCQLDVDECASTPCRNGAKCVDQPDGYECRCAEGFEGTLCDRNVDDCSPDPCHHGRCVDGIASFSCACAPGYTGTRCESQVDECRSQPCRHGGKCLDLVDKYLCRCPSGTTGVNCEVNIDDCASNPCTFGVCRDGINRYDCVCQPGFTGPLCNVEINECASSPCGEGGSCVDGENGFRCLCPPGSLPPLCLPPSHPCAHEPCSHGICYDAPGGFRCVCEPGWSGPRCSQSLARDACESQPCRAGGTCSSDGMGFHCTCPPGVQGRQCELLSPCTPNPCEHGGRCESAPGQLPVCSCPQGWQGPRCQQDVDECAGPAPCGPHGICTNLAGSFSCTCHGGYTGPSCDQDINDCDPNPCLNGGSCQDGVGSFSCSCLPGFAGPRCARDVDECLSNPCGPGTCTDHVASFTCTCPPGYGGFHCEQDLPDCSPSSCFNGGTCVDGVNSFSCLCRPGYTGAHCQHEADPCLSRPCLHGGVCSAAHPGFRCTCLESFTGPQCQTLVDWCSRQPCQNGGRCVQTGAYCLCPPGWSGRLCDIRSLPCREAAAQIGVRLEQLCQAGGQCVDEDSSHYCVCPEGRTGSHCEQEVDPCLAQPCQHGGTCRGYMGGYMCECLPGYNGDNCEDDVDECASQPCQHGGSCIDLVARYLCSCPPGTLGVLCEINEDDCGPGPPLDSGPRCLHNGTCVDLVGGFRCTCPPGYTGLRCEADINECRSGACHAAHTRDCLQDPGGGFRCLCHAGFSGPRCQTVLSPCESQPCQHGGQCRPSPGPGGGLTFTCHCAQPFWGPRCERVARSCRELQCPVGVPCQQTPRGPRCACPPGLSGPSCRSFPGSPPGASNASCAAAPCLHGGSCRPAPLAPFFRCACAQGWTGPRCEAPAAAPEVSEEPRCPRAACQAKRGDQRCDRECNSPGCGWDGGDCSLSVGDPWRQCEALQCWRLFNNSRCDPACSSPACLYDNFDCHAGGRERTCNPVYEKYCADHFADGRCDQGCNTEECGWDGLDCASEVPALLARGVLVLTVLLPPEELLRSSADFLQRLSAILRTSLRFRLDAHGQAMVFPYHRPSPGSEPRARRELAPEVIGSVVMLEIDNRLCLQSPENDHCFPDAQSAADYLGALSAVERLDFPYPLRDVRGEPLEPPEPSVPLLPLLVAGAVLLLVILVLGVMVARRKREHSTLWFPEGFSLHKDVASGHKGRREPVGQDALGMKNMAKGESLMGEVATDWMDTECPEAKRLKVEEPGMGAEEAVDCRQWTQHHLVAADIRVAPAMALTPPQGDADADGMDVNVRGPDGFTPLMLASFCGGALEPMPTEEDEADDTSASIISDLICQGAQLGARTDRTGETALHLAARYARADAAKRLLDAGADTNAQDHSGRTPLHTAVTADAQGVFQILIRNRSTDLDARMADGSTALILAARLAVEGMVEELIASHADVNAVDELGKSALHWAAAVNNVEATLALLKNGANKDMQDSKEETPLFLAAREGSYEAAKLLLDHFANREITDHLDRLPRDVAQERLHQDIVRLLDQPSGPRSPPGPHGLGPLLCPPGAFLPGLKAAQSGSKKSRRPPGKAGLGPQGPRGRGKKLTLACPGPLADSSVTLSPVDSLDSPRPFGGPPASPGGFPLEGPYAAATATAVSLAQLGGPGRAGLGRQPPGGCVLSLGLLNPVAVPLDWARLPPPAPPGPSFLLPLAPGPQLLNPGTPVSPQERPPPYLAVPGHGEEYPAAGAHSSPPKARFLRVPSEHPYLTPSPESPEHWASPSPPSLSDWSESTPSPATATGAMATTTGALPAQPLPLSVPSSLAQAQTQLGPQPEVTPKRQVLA
# Chain of Torsin-1A-interacting protein 2 (Homo sapiens) (Q8NFQ8 whole entry, looked up): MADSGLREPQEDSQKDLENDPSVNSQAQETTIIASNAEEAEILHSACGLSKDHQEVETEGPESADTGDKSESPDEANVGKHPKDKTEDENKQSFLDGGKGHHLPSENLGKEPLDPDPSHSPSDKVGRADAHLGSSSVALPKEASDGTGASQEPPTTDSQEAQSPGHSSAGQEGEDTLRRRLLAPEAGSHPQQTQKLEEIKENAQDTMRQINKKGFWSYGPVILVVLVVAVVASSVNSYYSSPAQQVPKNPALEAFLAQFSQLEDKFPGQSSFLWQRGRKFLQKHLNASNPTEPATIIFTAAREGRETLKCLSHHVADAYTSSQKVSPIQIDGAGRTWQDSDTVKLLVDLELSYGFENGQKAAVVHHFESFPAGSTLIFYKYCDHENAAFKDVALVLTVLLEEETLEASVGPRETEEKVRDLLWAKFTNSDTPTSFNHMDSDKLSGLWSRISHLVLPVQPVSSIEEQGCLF
SMILES,composite z-score [1],composite z-score [2],composite z-score [3],composite z-score [4],composite z-score [5],composite z-score [6],composite z-score [7],z-score [8],composite z-score [9],composite z-score [10],composite z-score [11],z-score [12],z-score [13],z-score [14],composite z-score [15],z-score [16],composite z-score [17],composite z-score [18],composite z-score [19],composite z-score [20]
C=CCNC(=O)[C@H]1[C@@H]2C(=O)O[C@@H](c3ccccc3)[C@@H](c3ccccc3)N2[C@@H](c2ccc(OCCO)cc2)[C@]12C(=O)N(C(=O)OCCOC)c1ccccc12,-0.268,0.847,0.0732,0.591,1.45,1.53,1.38,-2.56 (inactive),0.854,0.251,1.54,2.07 (inactive),0.0313 (inactive),4.62 (inactive),3.07,0.909 (inactive),0.0316,1.09,1.04,0.107
COCCn1c(C(=O)N2CCCC2)cc2c1C[C@H]1CN(C(=O)c3ccccc3)[C@@](Cc3ccc(F)cc3)(C(=O)OC)[C@@H]21,0.123,0.214,0.24,0.252,1.41,1.81,0.997,2.89 (inactive),0.77,0.0078,1.12,-0.339 (inactive),0.0582 (inactive),-0.0799 (inactive),3.84,-0.191 (inactive),0.166,0.126,0.583,0.0843
CN1C(=O)C2C=CC(C(O)C3=C[C@H]4C[C@@H](C3)C4(C)C)N(Nc3ccccc3)C2C1=O (stereo not given in full),1.23,0.329,-0.0454,0.677,1.49,0.986,1.02,0.175 (inactive),1.23,0.064,0.965,0.443 (inactive),0.192 (inactive),1.31 (inactive),2.46,0.0208 (inactive),0.161,0.305,1.14,-0.0065
COC(=O)[C@@]1(Cc2ccccc2)[C@H]2c3cc(C(=O)N(C)C)n(CCSCCO)c3C[C@H]2CN1C(=O)c1ccccc1,-0.303,1.07,0.0413,0.689,1.17,1.28,1.24,1.27 (inactive),0.335,0.347,-0.0249,-0.177 (inactive),0.536 (inactive),-0.694 (inactive),3.09,-0.842 (inactive),0.172,-0.411,-0.0488,0.0239
Cc1ccc(S[C@]2(C(=O)NCC(F)(F)F)CC(=O)N(C(C)C)[C@@H]2c2ccc(CO)cc2I)cc1,0.163,-0.98,-0.04,0.0063,-0.806,1.08,-0.395,-0.0636 (inactive),-0.349,-0.374,-0.466,-0.0408 (inactive),-0.704 (inactive),2.23 (inactive),1.15,0.0493 (inactive),-0.0873,-1.13,-1.01,-0.2
COC(=O)c1c(CC[C@@H](CO)NC(=O)N2CCC[C@H]2Cn2cc(-c3ccccn3)nn2)oc(C(C)=O)c1C(=O)OC,-0.508,-0.0298,-0.1,0.639,-0.357,0.963,0.808,0.634 (inactive),-0.0939,-0.0427,0.986,-0.833 (inactive),0.195 (inactive),-1.46 (inactive),3.03,1.25 (inactive),-0.155,0.81,-0.126,-0.13
COCCOC(=O)N1C(=O)[C@@]2(c3cc(C#CC4=CCCCC4)ccc31)[C@H](C(N)=O)[C@H]1C(=O)O[C@H](c3ccccc3)[C@H](c3ccccc3)N1[C@@H]2c1ccc(OCCO)cc1,-0.809,0.897,-0.0009,0.806,0.254,0.514,1.19,-0.408 (inactive),-0.335,-0.237,1.54,1.44 (inactive),1.28 (inactive),3.59 (inactive),1.6,-0.385 (inactive),-0.399,0.904,1.01,-0.238
C=CCNC(=O)[C@@H]1[C@H]2C(=O)O[C@H](c3ccccc3)[C@H](c3ccccc3)N2[C@H](c2ccccc2OCCO)[C@@]12C(=O)N(C(=O)OCCOC)c1ccc(C#CCNC(N)=O)cc12,-0.14,0.428,-0.0864,0.354,0.524,1.27,0.958,-0.623 (inactive),-0.0306,0.251,1.46,1.11 (inactive),0.731 (inactive),2.72 (inactive),2.85,-0.395 (inactive),0.0395,0.61,1.12,0.0149
CC(C)(C)OC(=O)CC[C@]1(C(=O)O)N=C(c2ccc(OCCCO)cc2)O[C@H]1c1ccccc1N=[N+]=[N-],1.1,0.236,0.441,0.448,0.984,1.35,1.14,5.5 (inactive),2.04,1.24,0.938,0.0071 (inactive),0.179 (inactive),-0.668 (inactive),3,-0.0096 (inactive),1.1,0.189,0.41,0.285
O=C1C2C=CC(C(O)c3c(F)cccc3Cl)N(Nc3ccccc3)C2C(=O)N1c1ccccc1 (stereo not given),-0.0072,-0.0274,0.0363,0.354,1.7,1.86,1.25,-3.84 (inactive),1.09,-0.359,1.56,0.269 (inactive),0.211 (inactive),0.395 (inactive),3.43,0.063 (inactive),0.0313,0.461,1.04,-0.0251
COC(=O)[C@@]1(Cc2ccc(OC)cc2)[C@H]2c3cc(C(=O)N4CCCC4)n(Cc4ccccc4)c3C[C@H]2CN1C(=O)c1ccccc1,2.67,0.0681,0.788,0.784,1.61,1.98,1.36,0.42 (inactive),2.34,0.671,0.678,-0.183 (inactive),0.657 (inactive),1.12 (inactive),3.37,-0.801 (inactive),1.62,-0.242,1.05,1.25
C=CCOC(=O)[C@@H]1[C@H]2C(=O)O[C@H](c3ccccc3)[C@H](c3ccccc3)N2[C@H](c2ccc(OCCOC(=O)[C@@H]3C[C@@H]4C(=O)N[C@@H](CCCCN(C)C)C(=O)N4[C@@H]3c3ccc(O)cc3)cc2)[C@@]12C(=O)Nc1ccc(I)cc12,-0.317,0.25,-0.0216,0.347,1.2,1.11,1.2,0.0976 (inactive),0.171,-0.108,1.51,0.767 (inactive),-0.858 (inactive),1.51 (inactive),2.95,-0.907 (inactive),-0.119,1.24,1.11,0.0727
O=C1c2ccccc2[C@](Cc2ccccc2I)(C(=O)NC2CC2)[C@H](c2ccc(CO)cc2)N1Cc1ccccc1,0.16,-0.211,-0.0335,0.483,0.543,0.458,0.774,-3.11 (inactive),-0.364,-0.0994,0.735,-0.835 (inactive),-0.388 (inactive),-1.15 (inactive),2.86,0.192 (inactive),-0.0741,0.133,0.566,-0.0681
CCOC(=O)C=Cc1cc([N+](=O)[O-])ccc1O,0.36,-0.11,-0.159,-0.239,-1,-0.306,0.358,2.07 (inactive),-0.31,0.0044,0.385,-1.21 (inactive),-0.201 (inactive),-1.62 (inactive),0.381,-0.828 (inactive),-0.088,-0.609,-0.465,-0.141
CC(C)C(CO)N1C(=O)[C@@H]2[C@H]3C(=O)OCC=C[C@H]3OC23C=CCN(C(C)C)C(=O)[C@@H]13 (stereo not given in full),-0.25,-0.615,-0.187,-0.271,-0.142,0.814,-0.677,-0.724 (inactive),-0.422,-0.374,0.261,0.58 (inactive),0.38 (inactive),0.136 (inactive),1.4,1.99 (inactive),-0.273,0.503,0.51,-0.194
C=C(COC)/C(=C/C[C@H](OC(=O)c1ccncc1)c1ccc(OCCO)cc1)c1cnc2ccccc2c1,-0.219,0.833,0.0485,0.97,1.57,1.4,1.14,1.87 (inactive),1.14,0.12,1.53,-0.922 (inactive),-1.39 (inactive),0.0294 (inactive),3.13,-0.124 (inactive),-0.0094,1.39,1.05,0.0176
OC([C@@H]1CC(c2ccccc2)=NO1)[C@H]1CC(c2ccccc2)=NO1 (stereo not given in full),0.0787,-0.141,-0.0634,0.287,0.178,-0.0896,0.563,0.364 (inactive),0.227,0.0024,-0.629,0.784 (inactive),-0.786 (inactive),1.55 (inactive),0.299,2.52 (inactive),-0.0748,0.281,-0.158,0.0655
C#CCN(Cc1ccccc1Br)C(/C=C/c1ccccc1)CO (stereo not given),0.389,0.0837,-0.148,0.0126,-0.619,-0.17,-0.131,-1.83 (inactive),-0.481,-0.236,-0.69,-2.9 (inactive),-19.4 (active),0.934 (inactive),0.123,0.556 (inactive),-0.144,-0.193,-0.598,-0.277
COc1ccc(C(O)C2C=CC3C(=O)NC(=O)C3N2Nc2ccccn2)c2ccccc12 (stereo not given),-0.37,0.184,0.0467,0.246,0.388,1,0.741,0.87 (inactive),0.119,-0.0994,-0.385,-0.327 (inactive),-0.0861 (inactive),0.188 (inactive),1.02,-0.794 (inactive),-0.132,-0.127,0.223,-0.107
C[C@@]1([C@@H](NC(=O)c2ccccc2)c2ccc(-c3ccccc3)cc2)C[C@H]1C1CCCCC1,0.742,-0.671,0.0891,-0.227,1.16,-0.0156,-0.382,2.09 (inactive),0.57,0.122,-1.93,-0.0151 (inactive),0.443 (inactive),0.32 (inactive),0.429,-1.48 (inactive),0.527,-0.992,-1.42,0.247
